The values below come from PubChem BioAssay (NCATS).

Test [1] is described as follows: qHTS assay for small molecule agonists of the antioxidant response element (ARE) signaling pathway (AID 651741; active means well fitted activation curve with a large enough effect in the signal ratio; the % refers to the signal ratio; further: potency means the concentration at half of the fitted maximal effect; on activation: % of control where 0% means no effect). The method, boiled down:
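Agonist activity is measured as ARE-driven beta-lactamase expression in a stable HepG2 reporter line, using 16 h compound treatment at 37 C and a FRET substrate fluorescence readout after 2 h.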
(In general: In qHTS, concentration-response curves come from the screen itself.)

A short description of test [2]: qHTS assay for environmental chemicals that activate the Aryl hydrocarbon Receptor (AhR) signaling pathway (AID 651777). Further: nearly all actives have a fitted effect of over 15% in size. Further: potency means the concentration at half of the fitted maximal effect. On activation: % of control where 0% means no effect. Particulars: 1A2-DRE human hepatoma cells, luciferase, 24 h; activation: active compounds read high. The method, boiled down:
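1A2-DRE human hepatoma reporter line; 1,200 cells/well; cmpd or DMSO 24 h, 37 C/5% CO2; One-Glo 30 min RT; luciferase lum.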

In test [3] the target is Peroxisome proliferator-activated receptor alpha (Homo sapiens) (UniProt Q07869). Put plainly: qHTS assay for small molecule agonists of the peroxisome proliferator-activated receptor alpha (PPARalpha) signaling pathway (AID 651778). Further: % of control where 0% means no effect. The note with it: PathHunter PPARalpha complementation, chemiluminescence, 6 h; active compounds read high. The procedure, abridged:
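Chemiluminescence from complemented enzyme reported PPARalpha activation in cells after 6 hr of compound treatment at 37 C. The detection reagent was incubated for 60 min at room temperature, and compounds were scored as agonists.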

The nature of test [4]: qHTS assay for small molecule activators of the p53 signaling pathway (AID 651743; active means well fitted activation curve with a large enough effect in the signal ratio, not every such curve was filed as active; the % refers to the signal ratio; further: potency means the concentration at half of the fitted maximal effect; on activation: series mostly up to about 92 µM; % of control where 0% means no effect). The note with it: HCT-116 p53RE-bla, beta-lactamase FRET ratio, 16 h; activation: active compounds read high. The procedure, abridged: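 A beta-lactamase reporter under p53 response element control, stably carried by HCT-116 cells, reported pathway activation. Test compounds were applied for 16 hours at 37 C, and fluorescence was measured 2 hours after adding the B/G FRET substrate.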

Test [5] can be described thus: qHTS assay for small molecule disruptors of the mitochondrial membrane potential - 1 hr assay (AID 651754; calls by dose curve; further: nearly all actives have a fitted effect of over 35% in size; further: potency means the concentration at half of the fitted maximal effect). The method, boiled down:
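In this qHTS format, a 1 hr compound treatment of HepG2 cells precedes Mito-MPS staining, and membrane potential is judged from aggregate (red) against monomer (green) fluorescence intensity.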

Test [6] can be described thus: qHTS assay for small molecule disruptors of the mitochondrial membrane potential - 5 hr assay (AID 651755; calls by dose curve; further: nearly all actives have a fitted effect of over 40% in size; further: potency means the concentration at half of the fitted maximal effect). The method, boiled down: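 Membrane-potential dye readout: red aggregate (540 ex/590 em) versus green monomer (490 ex/535 em) fluorescence after 30 min dye loading, following 5 hr compound exposure at 37C of overnight-plated HepG2 cells.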
For test [7], the target named is Nuclear receptor ROR-gamma (Homo sapiens) (UniProt P51449). Put plainly: qHTS assay for small molecule antagonists of the retinoid-related orphan receptor gamma (ROR-gamma) signaling pathway (AID 651802). Further: nearly all actives have a fitted effect of over 60% in size. Further: potency means the concentration at half of the fitted maximal effect. The method, boiled down: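 Doxycycline-induced reporter activity in engineered CHO cells (TET-inducible ROR, RORE-LUC) was measured by luminescence after 16hr compound exposure at 37C.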
Nuclear receptor ROR-gamma (Homo sapiens), sequence (P51449 whole entry, looked up): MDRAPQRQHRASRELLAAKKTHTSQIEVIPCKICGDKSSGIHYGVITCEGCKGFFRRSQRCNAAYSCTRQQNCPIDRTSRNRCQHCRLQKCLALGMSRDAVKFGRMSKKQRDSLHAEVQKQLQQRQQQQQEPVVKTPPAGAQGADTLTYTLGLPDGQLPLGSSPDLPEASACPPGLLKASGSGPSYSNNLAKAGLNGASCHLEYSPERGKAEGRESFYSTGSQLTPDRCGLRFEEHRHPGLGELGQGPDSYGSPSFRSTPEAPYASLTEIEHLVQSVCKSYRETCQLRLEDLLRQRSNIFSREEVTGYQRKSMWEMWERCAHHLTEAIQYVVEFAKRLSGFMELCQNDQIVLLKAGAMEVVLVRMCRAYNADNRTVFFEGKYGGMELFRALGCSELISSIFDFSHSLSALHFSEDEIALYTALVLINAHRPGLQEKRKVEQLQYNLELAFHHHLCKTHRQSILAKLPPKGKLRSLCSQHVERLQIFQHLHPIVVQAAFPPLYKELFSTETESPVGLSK

Test [8] deals with Arylsulfatase A (Homo sapiens) (UniProt P15289). Description: qHTS screen for enhancers of Arylsulfatase A (ASA1): LOPAC Validation Assay (AID 720538). The note with it: outcome: dose series up to 57.5 µM. The procedure, abridged:
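SV40-transformed skin fibroblasts from an MLD patient (ASA-I179S) were treated with compounds for 48h at 37 degree C, then lysed with 0.5mM pNCS final substrate for 14h at room temperature; NaOH stop, fluorescence read (Ex=525 nm; Em=598 nm).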

A short description of test [9]: HTS Assay for Allosteric Antagonists of the Human D2 Dopamine Receptor: Hit Validation in HTRF (AID 624455).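 Further: stable D1 dopamine receptor cell line scored for blocking the D1 response; on the % scale 0 is the no-effect control and ±100 the full control effect.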 The method, boiled down:
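Validation of hits used D1 receptor stably expressed in cells with HTRF detection of response inhibition; origin screen measured calcium flux following EC80 dopamine in a force-coupled, inducible Hek293 Trex D2 cell line.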

Test [10] is described as follows: qHTS assay to identify small molecules that stimulate interleukin-8 (IL-8) secretion (AID 651758; active means well fitted activation curve with a large enough effect in the signal ratio; the % refers to the signal ratio; further: 0% is about no effect). The procedure, abridged:
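Secreted IL-8 measured homogeneously by TR-FRET (two labelled anti-IL-8 antibodies, 1-3 h at room temperature) after a 16 h, 37 C compound treatment of THP-1 cells at 2000 cells/well.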

Where “and” joins values, the source holds several entries; their conditions need not be identical. Equal values may be shown once. Unmarked numbers belong to inactive results. Records with an inconclusive call do not appear. Calls of active or inactive are those of the source. Unless noted, the call rests on the fitted dose curve; in most records, active means well fitted curve in the direction sought with a large enough effect; inconclusive means small, poorly fitted or top-dose-only effect, or another doubt; inactive means no such curve, though single readings can be large; an effect the other way counts as inactive or inconclusive.

Peroxisome proliferator-activated receptor alpha (Homo sapiens), sequence (Q07869 whole entry, looked up): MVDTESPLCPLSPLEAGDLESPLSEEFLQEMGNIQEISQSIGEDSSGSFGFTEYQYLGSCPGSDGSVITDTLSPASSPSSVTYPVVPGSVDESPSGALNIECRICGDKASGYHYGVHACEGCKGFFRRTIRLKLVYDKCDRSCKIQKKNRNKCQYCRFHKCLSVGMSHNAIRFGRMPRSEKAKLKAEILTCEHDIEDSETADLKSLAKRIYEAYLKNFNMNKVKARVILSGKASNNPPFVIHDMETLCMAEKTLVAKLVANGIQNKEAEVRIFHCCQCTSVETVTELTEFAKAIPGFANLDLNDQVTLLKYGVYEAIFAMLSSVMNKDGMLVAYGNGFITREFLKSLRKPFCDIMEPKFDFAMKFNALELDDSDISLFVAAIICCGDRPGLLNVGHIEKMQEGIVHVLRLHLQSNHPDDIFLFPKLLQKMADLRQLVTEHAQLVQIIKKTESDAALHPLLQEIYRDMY
Arylsulfatase A (Homo sapiens), sequence (P15289 whole entry, looked up): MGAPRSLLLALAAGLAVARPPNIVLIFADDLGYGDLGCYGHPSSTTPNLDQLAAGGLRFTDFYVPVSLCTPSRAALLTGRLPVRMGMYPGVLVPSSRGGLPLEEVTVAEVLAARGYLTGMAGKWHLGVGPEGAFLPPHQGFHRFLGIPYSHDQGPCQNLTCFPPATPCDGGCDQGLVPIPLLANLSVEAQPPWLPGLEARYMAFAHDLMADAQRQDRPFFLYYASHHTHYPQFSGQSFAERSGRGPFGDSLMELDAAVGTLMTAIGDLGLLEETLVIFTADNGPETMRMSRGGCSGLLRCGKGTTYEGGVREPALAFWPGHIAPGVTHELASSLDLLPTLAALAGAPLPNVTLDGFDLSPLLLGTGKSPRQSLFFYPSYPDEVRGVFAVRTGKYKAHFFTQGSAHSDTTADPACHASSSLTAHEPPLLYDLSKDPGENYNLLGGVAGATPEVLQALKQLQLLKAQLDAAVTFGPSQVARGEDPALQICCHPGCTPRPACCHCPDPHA

Take `CCCCCCCCCCCCCCCCO`: in [1], the Potency result is “inactive”. In addition, in test [2], the activation was 1.7%. In [3], the max response was 0.0651%.
Turning to `CCCCC(CC)COC(=O)c1ccc(N(C)C)cc1` (stereo not drawn), the activation was 0.436% and -4.01% in test [4]; 8.87% and 0.16% in test [2]. In [5], the Potency is 7.5 µM (active). In addition, the Potency entry in test [6] is “inactive”. The max response in test [3] is 0.44% and -4.46%.
On to `COc1ccc(C(Cl)=C(c2ccc(OC)cc2)c2ccc(OC)cc2)cc1`, for which the activation in [4] is 2.35%; in [2], -0.915%. In addition, the Potency is 15 µM (active) in test [5], 18.8 µM (active) in [6] and 18.8 µM (active) in [7]. In test [3], the max response was -4.66%.
`CC1(C)OC[C@@H]2O[C@@]3(C(=O)O)OC(C)(C)O[C@H]3[C@@H]2O1`: the Potency result in [1] is “inactive”. For the same molecule, the activation in test [2] was 1.2%. In [3], the max response is -1.9%.
Regarding `NC(N)=NCc1cccc(I)c1`, in test [8], the outcome was inactive.
For `C=C[C@H]1CN2CC[C@H]1C[C@@H]2[C@@H](O)c1ccnc2ccc(OC)cc12`, the Potency result in test [5] and in [6] was “inactive” each time. Moreover, the activation in test [2] was 4.17%.
With `CCOC(=O)[C@H](CCc1ccccc1)N[C@@H](C)C(=O)N1[C@H](C(=O)O)C[C@H]2CCCC[C@@H]21`, in test [9], the molecule was called inactive.
As for `CCOc1ccccc1C(N)=O`, the Potency entry in test [1] and in test [7] was “inactive” each time. Also, the activation was 1.59% in test [4] and 0.471% in test [2]. Further, the max response in [3] is -1.03%.
As for `NCCNc1cccc2ccccc12`, the Potency result in test [1] and in test [5] was “inactive” each time. The activation in test [4] is 1.04%. For the same molecule, the Potency in test [2] is 39.8 µM (active). Moreover, in [3], the max response is -2.74% and -3.34%.
For the molecule `CN(C)C(=O)Nc1ccc(Cl)c(Cl)c1`, in test [4], the activation is 3.41%. In [3], the max response is 0.591%.
For `Oc1c(Cl)cc(Cl)c(Cl)c1Cc1c(O)c(Cl)cc(Cl)c1Cl`, the Potency in [1] is 6.86 µM (active); in [4] it was 7.94 µM (active) and 12.6 µM (active); in [5] it was 2.98 µM (active); in test [6], 3.35 µM (active); in [7], 1.06 µM (active). Further, the activation in test [2] is 3.13% and 3.58%. Further, in test [3], the max response was 1.56% and 1.87%.
Turning to `CCCN(CCC)S(=O)(=O)c1ccc(C(=O)O)cc1`, the Potency result in test [1] and in [7] was “inactive” each time. The activation was -0.245% and -0.015% in [4]; -1.19% and -0.648% in test [2]. The max response in test [3] was -6.45% and -0.148%.
Consider `CN=C(N)NCCC[C@H](N)C(=O)O`, for which the result in test [9] was inactive. For the same molecule, the outcome in test [8] is “inactive; inhibitor; fitted 0.0054 uM”.
As for `OC[C@H]1O[C@@H]2O[C@H]3[C@H](O)[C@@H](O)[C@@H](O[C@H]4[C@H](O)[C@@H](O)[C@@H](O[C@H]5[C@H](O)[C@@H](O)[C@@H](O[C@H]6[C@H](O)[C@@H](O)[C@@H](O[C@H]7[C@H](O)[C@@H](O)[C@@H](O[C@H]8[C@H](O)[C@@H](O)[C@@H](O[C@H]1[C@H](O)[C@H]2O)O[C@@H]8CO)O[C@@H]7CO)O[C@@H]6CO)O[C@@H]5CO)O[C@@H]4CO)O[C@@H]3CO`, the Potency entry in test [1] and in [7] was “inactive” each time. Moreover, the max response in [3] is -4.97%.
For the molecule `CCOc1ccc(NC(C)=O)cc1`, the Potency entry in test [1] and in test [7] was “inactive” throughout. Moreover, the activation in [4] was -2.67% and -5.43%; in test [2] it was 1.23% and 0.542%. Further, the max response in test [3] was -5.21% and -4.18%.
In the case of `NC(=O)c1ccccc1O`, the Potency result in test [1] was “inactive”. For the same molecule, the activation was -1.87% in [4] and 2.51% in test [2]. For the same molecule, the molecule was classed as inactive in test [10]. The max response in test [3] is 4.04%.
As for `CCCCOC(=O)CC(CC(=O)OCCCC)(OC(C)=O)C(=O)OCCCC`, the Potency result in [1] is “inactive”. Besides, the activation in test [4] was -5.7%; in test [2], 0.777%. Further, the max response in test [3] is 5.65%.
As for `O=C(O)c1ccc(S(=O)(=O)N(Cl)Cl)cc1`, the activation was -0.128% in test [4] and 0.0057% in test [2]. Moreover, the max response in [3] is 7.46%. For the same molecule, the Potency entry in test [7] was “inactive”.
In the case of `CC(C)(C)CC(C)(C)c1ccc(O)c(-n2nc3ccccc3n2)c1`, the figures for the activation in [4] and in test [2] were -5.96% and 5.11%, respectively. The max response in test [3] was 12.6%.
Regarding `CCCCCCCCCCCCCCCC(=O)O`, the Potency entry in test [1] was “inactive”. Further, the activation in [4] is 1.38%; in test [2], 0.499%.
As for `COc1cc([C@H]2Oc3cc([C@H]4Oc5cc(O)cc(O)c5C(=O)[C@@H]4O)ccc3O[C@@H]2CO)ccc1O`, the activation was -9.47% in [4] and 0.406% in test [2]. Besides, the values for the Potency in test [5] and in [6] were 18.8 µM (active) and 26.6 µM (active), respectively. The max response in test [3] is -8.58%.
Regarding `C=C[C@@]1(C)CC(=O)[C@]2(O)[C@@]3(C)[C@@H](O)CCC(C)(C)[C@@H]3[C@H](O)[C@H](OC(C)=O)[C@@]2(C)O1`, the activation in [4] was -4.19%. In test [2], the Potency was 17.8 µM (active). In test [3], the max response is 0.227%.
As to `CC(C)(C)NC[C@H](O)COc1nsnc1N1CCOCC1`, the call in test [9] was inactive.
In the case of `C/C=C/c1ccc(O)c(OC)c1`, in [1], the Potency is 30.6 µM (active) and 42.2 µM (active). For the same molecule, the activation is -3.74% and -0.0356% in test [4]; 3.77% and 1.82% in test [2]. Moreover, in test [10], the result was inactive. For the same molecule, the max response in test [3] was -4.52% and -2.32%. For the same molecule, the Potency entry in test [7] was “inactive”.
Regarding `CCCCCCCC/C=C\CCCCCCCCN`, the activation is 4.37% in [4] and -0.319% in [2]. Besides, in [3], the max response was 0.202%.
In the same order, the values of `C#C[C@]1(O)CC[C@H]2[C@@H]3CCC4=Cc5oncc5C[C@]4(C)[C@H]3CC[C@@]21C` are -3.96%, 0.604% and -4.33%.
With `Oc1ccc(Cl)cc1Cc1cc(Cl)ccc1O`, in test [2], the activation was -1.39% and 3.39%.
As for `COc1ccc(C(=O)c2ccccc2)c(O)c1`, the activation was -2.61% and -3.01% in [4]; 8.63% and 11.4% in [2]. Further, in [3], the max response is 1.86% and -0.894%. In addition, the Potency entry in test [7] is “inactive”.
Turning to `CCCCCCCCCCCCCC(=O)OC(C)C`, the Potency entry in [1] was “inactive”. In addition, the activation in [4] was -0.604%; in test [2], -0.593%. Moreover, the max response in [3] is -1.44%.
On to `CCCCCCCCOc1ccc(C(=O)c2ccccc2)c(O)c1`, for which the Potency entry in test [1] is “inactive”. Moreover, the figures for the activation in test [4] and in test [2] were -0.0929% and -9.5%, respectively.
